# Results taken from PubChem BioAssay (NCI).
# Compounds without any hit were thinned out: in the full panel of roughly 79,000, 15% have a hit. Values without a mark were called inactive. Active and inactive are the calls of the source. Rule as the data show it: active = growth inhibition above about 70%; inactive = the rest.
# Assays:
# [1] = NCI Yeast Anticancer Drug Screen. Data for the rad52 strain (AID 147);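 also: 0% = growth of vehicle-treated control cultures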; conditions: S. cerevisiae rad52 mutant growth inhibition, active compounds read high
# Method in brief: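 Read-out: growth inhibition versus vehicle-treated controls. Cells were a DNA repair-deficient yeast strain treated with compounds.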
# [2] = NCI Yeast Anticancer Drug Screen. Data for the wt1 strain (AID 149);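 also: 0% = growth of vehicle-treated wt1 cultures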; conditions: S. cerevisiae wt1 strain (SPY 50644) growth inhibition, active compounds read high
# Method in brief: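 Growth inhibition read against vehicle controls after compound exposure of the wt1 yeast strain.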
# [3] = NCI Yeast Anticancer Drug Screen. Data for the rad50EPP+ strain (AID 151);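 also: 0% = growth of vehicle-treated control cultures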; conditions: S. cerevisiae rad50 mutant strain, active compounds read high
# Method in brief: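 Growth inhibition read against vehicle controls in rad50EPP+ yeast, a strain altered in DNA damage repair, after compound exposure.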
# [4] = NCI Yeast Anticancer Drug Screen. Data for the mgt1 strain (AID 153); conditions: S. cerevisiae mgt1 mutant growth inhibition, active compounds read high
# Method in brief: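 mgt1 yeast grown with test compound; read-out is growth inhibition versus vehicle-treated cultures.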
# [5] = NCI Yeast Anticancer Drug Screen. Data for the rad50 strain (AID 155);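 also: 0% = growth of vehicle-only cultures of the same strain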; conditions: S. cerevisiae rad50 strain growth inhibition, active compounds read high
# Method in brief: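 Readout: growth inhibition relative to vehicle-treated cultures. Compound exposure was carried out in a genetically defined yeast strain deficient in DNA damage repair.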
# [6] = NCI Yeast Anticancer Drug Screen. Data for the mec2-1 strain (AID 157); conditions: S. cerevisiae mec2-1 strain, active compounds read high
# Method in brief: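 Yeast mec2-1 mutant treated with compound. Readout: growth inhibition vs vehicle controls.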
# [7] = NCI Yeast Anticancer Drug Screen. Data for the rad14 strain (AID 159);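 also: 0% = growth of vehicle-treated control cultures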; conditions: S. cerevisiae rad14 strain growth inhibition, active compounds read high
# Method in brief: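 Growth inhibition vs vehicle controls; genetically altered yeast strain (DNA damage repair defect) treated with test compounds.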
# [8] = NCI Yeast Anticancer Drug Screen. Data for the sgs1 mgt1 strain (AID 161);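 also: 0% = growth of cultures given vehicle only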; conditions: S. cerevisiae sgs1 mgt1 strain, active compounds read high
# Method in brief: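 Mutant yeast exposed to compound; growth scored against vehicle-only wells.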
# [9] = NCI Yeast Anticancer Drug Screen. Data for the CLN2oe strain (AID 163);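 also: 0% = growth of vehicle-only control cultures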; conditions: S. cerevisiae CLN2oe strain, active compounds read high
# Method in brief: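 Read-out: yeast growth inhibition, expressed relative to vehicle-only controls. The strain bears an engineered cell-cycle alteration.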
# [10] = NCI Yeast Anticancer Drug Screen. Data for the cln2 rad14 strain (AID 165);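 also: 0% = growth equal to vehicle treated cultures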; conditions: S. cerevisiae cln2 rad14 strain, active compounds read high
# Method in brief: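 cln2 rad14 yeast strain; compound exposure; growth inhibition read vs vehicle controls.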
# [11] = NCI Yeast Anticancer Drug Screen. Data for the bub3 strain (AID 167); conditions: S. cerevisiae bub3 mutant strain, active compounds read high
# Method in brief: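 Readout: yeast growth inhibition, expressed relative to vehicle-only wells. The test organism is a mutant strain from a panel with lesions in DNA repair or checkpoint genes.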
# [12] = NCI Yeast Anticancer Drug Screen. Data for the wt2 strain (AID 169);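 also: 0% = growth of vehicle-treated yeast cultures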; conditions: S. cerevisiae wt2 strain growth inhibition, active compounds read high
# Method in brief: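 Read-out: growth inhibition versus vehicle-treated control cultures after compound exposure of the yeast strain.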
# [13] = NCI Yeast Anticancer Drug Screen. Data for the mlh1 strain (AID 171);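 also: 0% = growth of vehicle-treated control cultures of the same strain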; conditions: S. cerevisiae mlh1 strain growth inhibition, active compounds read high
# Method in brief: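 Read-out: growth inhibition versus vehicle controls. Strain: engineered yeast with a defined DNA repair or cell cycle defect, compound-treated.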
# [14] = NCI Yeast Anticancer Drug Screen. Data for the sgs1 strain (AID 173);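 also: 0% = growth of vehicle-only control cultures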; conditions: S. cerevisiae sgs1 mutant, active compounds read high
# Method in brief: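 Read-out: yeast growth inhibition relative to vehicle controls, following compound exposure of a strain with a defined DNA repair/cell cycle alteration.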
# [15] = NCI Yeast Anticancer Drug Screen. Data for the mlh1 rad18 strain (AID 175); conditions: S. cerevisiae mlh1 rad18 strain growth inhibition, active compounds read high
# Method in brief: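 Yeast w/ defined DNA-repair lesions; compound exposure; growth vs vehicle controls → % inhibition.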
# [16] = NCI Yeast Anticancer Drug Screen. Data for the rad18 strain (AID 177); conditions: S. cerevisiae rad18 mutant growth inhibition, active compounds read high
# Method in brief: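 Readout: growth inhibition vs vehicle controls. Cells: genetically altered yeast strain, DNA repair defect.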
# [17] = at 5.0 µM (retest, dose inferred, filed as 0.5)
# [18] = at 50.0 µM (retest, dose inferred, filed as 5.0)
compound,measurement,setting,value
CC1CC(C)(C)CC(OCCN2CCCCC2)(c2ccccc2)C1 (stereo unspecified),growth inhibition,[1]; at 1.2 µM,-1%
same,growth inhibition,[1]; at 3.7 µM,8%
same,growth inhibition,[1]; at 11.0 µM,15%
same,growth inhibition,[1]; at 33.0 µM,25%
same,growth inhibition,[1]; at 100.0 µM,84% (active)
same,growth inhibition,[2]; at 1.2 µM,2%
same,growth inhibition,[2]; at 3.7 µM,5%
same,growth inhibition,[2]; at 11.0 µM,12%
same,growth inhibition,[2]; at 33.0 µM,14%
same,growth inhibition,[2]; at 100.0 µM,32%
same,growth inhibition,[3]; at 1.2 µM,-5%
same,growth inhibition,[3]; at 3.7 µM,1%
same,growth inhibition,[3]; at 11.0 µM,-3%
same,growth inhibition,[3]; at 33.0 µM,-3%
same,growth inhibition,[3]; at 100.0 µM,-2%
same,growth inhibition,[4]; at 1.2 µM,0%
same,growth inhibition,[4]; at 3.7 µM,2%
same,growth inhibition,[4]; at 11.0 µM,10%
same,growth inhibition,[4]; at 33.0 µM,32%
same,growth inhibition,[4]; at 100.0 µM,83% (active)
same,growth inhibition,[5]; at 1.2 µM,3%
same,growth inhibition,[5]; at 3.7 µM,8%
same,growth inhibition,[5]; [17],28%
same,growth inhibition,[5]; at 11.0 µM,19%
same,growth inhibition,[5]; at 33.0 µM,25%
same,growth inhibition,[5]; [18],89% (active)
same,growth inhibition,[5]; at 50.0 µM,87.8% (active)
same,growth inhibition,[5]; at 100.0 µM,82% (active)
same,growth inhibition,[6]; at 1.2 µM,0%
same,growth inhibition,[6]; at 3.7 µM,3%
same,growth inhibition,[6]; [17],4%
same,growth inhibition,[6]; at 11.0 µM,10%
same,growth inhibition,[6]; at 33.0 µM,11%
same,growth inhibition,[6]; [18],10%
same,growth inhibition,[6]; at 50.0 µM,36.3%
same,growth inhibition,[6]; at 100.0 µM,54%
same,growth inhibition,[7]; at 1.2 µM,7%
same,growth inhibition,[7]; at 3.7 µM,21%
same,growth inhibition,[7]; at 11.0 µM,37%
same,growth inhibition,[7]; at 33.0 µM,62%
same,growth inhibition,[7]; at 100.0 µM,99% (active)
same,growth inhibition,[8]; [17],4%
same,growth inhibition,[8]; [18],79% (active)
same,growth inhibition,[8]; at 50.0 µM,83.5% (active)
same,growth inhibition,[9]; at 1.2 µM,2%
same,growth inhibition,[9]; at 3.7 µM,7%
same,growth inhibition,[9]; at 11.0 µM,20%
same,growth inhibition,[9]; at 33.0 µM,50%
same,growth inhibition,[9]; at 100.0 µM,87% (active)
same,growth inhibition,[10]; [17],-1%
same,growth inhibition,[10]; [18],26%
same,growth inhibition,[10]; at 50.0 µM,52.2%
same,growth inhibition,[11]; at 1.2 µM,-3%
same,growth inhibition,[11]; at 3.7 µM,4%
same,growth inhibition,[11]; [17],-16%
same,growth inhibition,[11]; at 11.0 µM,17%
same,growth inhibition,[11]; at 33.0 µM,52%
same,growth inhibition,[11]; [18],74% (active)
same,growth inhibition,[11]; at 50.0 µM,78.8% (active)
same,growth inhibition,[11]; at 100.0 µM,75% (active)
same,growth inhibition,[12]; at 1.2 µM,0%
same,growth inhibition,[12]; at 3.7 µM,5%
same,growth inhibition,[12]; at 11.0 µM,21%
same,growth inhibition,[12]; at 33.0 µM,32%
same,growth inhibition,[12]; at 100.0 µM,80% (active)
same,growth inhibition,[13]; at 1.2 µM,1%
same,growth inhibition,[13]; at 3.7 µM,5%
same,growth inhibition,[13]; at 11.0 µM,17%
same,growth inhibition,[13]; at 33.0 µM,15%
same,growth inhibition,[13]; at 100.0 µM,87% (active)
same,growth inhibition,[14]; at 1.2 µM,3%
same,growth inhibition,[14]; at 3.7 µM,12%
same,growth inhibition,[14]; at 11.0 µM,40%
same,growth inhibition,[14]; at 33.0 µM,63%
same,growth inhibition,[14]; at 100.0 µM,95% (active)
same,growth inhibition,[15]; [17],7%
same,growth inhibition,[15]; [18],79% (active)
same,growth inhibition,[15]; at 50.0 µM,84.8% (active)
CC[N+]1(C)CCC(O)(c2ccc(OC)cc2)C(C(=O)c2ccc(OC)cc2)C1 (stereo unspecified),growth inhibition,[1]; at 1.2 µM,-10%
same,growth inhibition,[1]; at 3.7 µM,-13%
same,growth inhibition,[1]; at 11.0 µM,-22%
same,growth inhibition,[1]; at 33.0 µM,-19%
same,growth inhibition,[1]; at 100.0 µM,-20%
same,growth inhibition,[2]; at 1.2 µM,-69%
same,growth inhibition,[2]; at 3.7 µM,-76%
same,growth inhibition,[2]; at 11.0 µM,-72%
same,growth inhibition,[2]; at 33.0 µM,-62%
same,growth inhibition,[2]; at 100.0 µM,-58%
same,growth inhibition,[3]; at 1.2 µM,-32%
same,growth inhibition,[3]; at 3.7 µM,-32%
same,growth inhibition,[3]; at 11.0 µM,-38%
same,growth inhibition,[3]; at 33.0 µM,-35%
same,growth inhibition,[3]; at 100.0 µM,-23%
same,growth inhibition,[4]; at 1.2 µM,-39%
same,growth inhibition,[4]; at 3.7 µM,-52%
same,growth inhibition,[4]; at 11.0 µM,-54%
same,growth inhibition,[4]; at 33.0 µM,-54%
same,growth inhibition,[4]; at 100.0 µM,-44%
same,growth inhibition,[5]; at 1.2 µM,-24%
same,growth inhibition,[5]; at 3.7 µM,-19%
same,growth inhibition,[5]; [17],24%
same,growth inhibition,[5]; at 11.0 µM,-37%
same,growth inhibition,[5]; at 33.0 µM,-21%
same,growth inhibition,[5]; [18],28%
same,growth inhibition,[5]; at 50.0 µM,-1.2%
same,growth inhibition,[5]; at 100.0 µM,-30%
same,growth inhibition,[6]; at 1.2 µM,-63%
same,growth inhibition,[6]; at 3.7 µM,-56%
same,growth inhibition,[6]; [17],7%
same,growth inhibition,[6]; at 11.0 µM,-69%
same,growth inhibition,[6]; at 33.0 µM,-61%
same,growth inhibition,[6]; [18],23%
same,growth inhibition,[6]; at 50.0 µM,14.8%
same,growth inhibition,[6]; at 100.0 µM,-74%
same,growth inhibition,[7]; at 1.2 µM,6%
same,growth inhibition,[7]; at 3.7 µM,0%
same,growth inhibition,[7]; at 11.0 µM,-33%
same,growth inhibition,[7]; at 33.0 µM,-3%
same,growth inhibition,[7]; at 100.0 µM,-27%
same,growth inhibition,[8]; [17],87% (active)
same,growth inhibition,[8]; [18],95% (active)
same,growth inhibition,[8]; at 50.0 µM,-4.7%
same,growth inhibition,[9]; at 1.2 µM,-13%
same,growth inhibition,[9]; at 3.7 µM,-3%
same,growth inhibition,[9]; at 11.0 µM,-14%
same,growth inhibition,[9]; at 33.0 µM,-4%
same,growth inhibition,[9]; at 100.0 µM,-20%
same,growth inhibition,[10]; [17],86% (active)
same,growth inhibition,[10]; [18],97% (active)
same,growth inhibition,[10]; at 50.0 µM,20.1%
same,growth inhibition,[11]; at 1.2 µM,-49%
same,growth inhibition,[11]; at 3.7 µM,-42%
same,growth inhibition,[11]; [17],35%
same,growth inhibition,[11]; at 11.0 µM,-61%
same,growth inhibition,[11]; at 33.0 µM,-52%
same,growth inhibition,[11]; [18],91% (active)
same,growth inhibition,[11]; at 50.0 µM,8.55%
same,growth inhibition,[11]; at 100.0 µM,-68%
same,growth inhibition,[12]; at 1.2 µM,-21%
same,growth inhibition,[12]; at 3.7 µM,-15%
same,growth inhibition,[12]; at 11.0 µM,-14%
same,growth inhibition,[12]; at 33.0 µM,-16%
same,growth inhibition,[12]; at 100.0 µM,-22%
same,growth inhibition,[13]; at 1.2 µM,-78%
same,growth inhibition,[13]; at 3.7 µM,-64%
same,growth inhibition,[13]; at 11.0 µM,-16%
same,growth inhibition,[13]; at 33.0 µM,-55%
same,growth inhibition,[13]; at 100.0 µM,-62%
same,growth inhibition,[14]; at 1.2 µM,-10%
same,growth inhibition,[14]; at 3.7 µM,-37%
same,growth inhibition,[14]; at 11.0 µM,-49%
same,growth inhibition,[14]; at 33.0 µM,-44%
same,growth inhibition,[14]; at 100.0 µM,-50%
same,growth inhibition,[15]; [17],25%
same,growth inhibition,[15]; [18],29%
same,growth inhibition,[15]; at 50.0 µM,6.75%
same,growth inhibition,[16]; at 1.2 µM,-7%
same,growth inhibition,[16]; at 3.7 µM,-17%
same,growth inhibition,[16]; at 11.0 µM,-13%
same,growth inhibition,[16]; at 33.0 µM,-23%
same,growth inhibition,[16]; at 100.0 µM,-23%
